Assay [1] has as its target Ubiquitin carboxyl-terminal hydrolase 1 (Homo sapiens) (UniProt O94782). Description: Inhibitors of USP1/UAF1: Pilot qHTS (AID 504865). Note: nearly all actives have a fitted effect of over 35% in size. Note: potency is the fitted concentration of half-maximal effect. Put shortly:
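Deubiquitinase activity followed as kinetic rhodamine fluorescence release from 150 nM Ub-Rho. 1 nM USP1/UAF1 with compound, after 15 min room-temperature preincubation, in HEPES pH 7.8 buffer containing TCEP, EDTA, BSA and Tween-20.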

In assay [2] the target is DNA dC->dU-editing enzyme APOBEC-3G (Homo sapiens) (UniProt Q9HC16). Description: qHTS for inhibitors of Vif-A3G interactions: Validation (AID 588379). Put shortly: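 HeLa cells stably expressing Vif and A3G-eYFP, 700 cells/well, incubated overnight at 37 deg C, then exposed to compound overnight at 37 deg C. Inhibition of Vif-mediated degradation read as increased yellow fluorescence (Ex 488/Em 500-530) by laser-scanning cytometry.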
Background: In qHTS, concentration-response curves come from the screen itself.

Assay [3] concerns the target Estrogen receptor (Homo sapiens) (UniProt P03372). Briefly: qHTS assay for small molecule agonists of estrogen receptor alpha signaling (AID 588514; calls by dose curve; note: nearly all actives have a fitted effect of over 70% in size). In short, it runs like this: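 Reporter-gene assay. […] controls beta-lactamase in HEK 293 GripTite cells; after 18 hrs with compound, CCF4 substrate is added for 2 hrs and fluorescence is read.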
For assay [4] the target is unchanged. Description: qHTS assay for small molecule antagonists of estrogen receptor alpha signaling (AID 588513; active = well fitted curve in the direction sought with a large enough effect in the signal ratio, with a control signal flat, not every such curve was filed as active; inconclusive = small, poorly fitted or top-dose-only effect, or effect the other way, or a change in a side signal; inactive = no such curve, though single readings can be large or run the other way; the % refers to the signal ratio; note: potency is the fitted concentration of half-maximal effect). Put shortly:
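Antagonist mode: inhibition of 0.5 nM 17-beta-estradiol-driven beta-lactamase reporter in HEK 293 ER-alpha-UAS-bla cells, 18 h at 37C, CCF4 readout after 2 h at RT. Normalised to estradiol and DMSO; titration fitted to Hill.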

Assay [5] has as its target Androgen receptor (Homo sapiens) (UniProt P10275). Briefly: qHTS assay for small molecule agonists of androgen receptor signaling (AID 588515; active = well fitted curve in the direction sought with a large enough effect in the signal ratio, with a control signal flat; inconclusive = small, poorly fitted or top-dose-only effect, or effect the other way, or a change in a side signal; inactive = no such curve, though single readings can be large or run the other way; the % refers to the signal ratio). The conditions noted are these: AR-UAS-bla HEK293, beta-lactamase ratio, agonist 16 h; hits give high values. In short, it runs like this:
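EC50 and efficacy came from Hill fits of titrations (up to 92 uM) normalized to 30 nM R1881 as 100% and DMSO as 0%. Compound exposure was 16 h at 37 C on AR-UAS-bla HEK293 cells, with a 405/460/530 nm CCF4 fluorescence read.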

Assay [6] has the same target. Description: qHTS assay for small molecule antagonists of androgen receptor signaling (AID 588516; active = well fitted curve in the direction sought with a large enough effect in the signal ratio, with a control signal flat, not every such curve was filed as active; inconclusive = small, poorly fitted or top-dose-only effect, or effect the other way, or a change in a side signal; inactive = no such curve, though single readings can be large or run the other way; the % refers to the signal ratio). In short, it runs like this:
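Antagonist mode: inhibition of R1881-stimulated (10 nM final) bla reporter in GeneBLAzer AR HEK 293 cells, 16 h at 37C, compounds titrated. IC50 and efficacy from Hill-equation fits of 405/460–530 nm FRET ratios.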

Each structure is given as a SMILES string. Values joined by “and” are separate entries in the source; they are usually repeats but may differ in a detail not shown here. Equal entries are not always repeated. Unmarked numbers belong to inactive results. Entries that show only a call come without a potency. Active and inactive are the calls of the source. Unless noted, calls come from the whole dose curve; as a rule, active = well fitted inhibition curve with a large enough effect; inconclusive = small, poorly fitted or top-dose-only effect; inactive = flat fitted curve, though single readings scatter. Numbered stars: 1 amine (or outer) side, 2 acyl side, 3 side chain; on linkers, the order of the positions; unused ones are H or OH. Bridge positions count the residues as written; N and C are the ends. Square brackets hold non-standard residues; d marks the D form. Peptide text beside a SMILES is read from it. I, II: the chains in the order shown. Actinocin(9to1) = Cc1c2oc3c(C)ccc(C(=O)[*:1])c3nc-2c(C(=O)[*:2])c(N)c1=O; NMeV = CN[C@H](C(=O)O)C(C)C; Sar = CNCC(=O)O

DNA dC->dU-editing enzyme APOBEC-3G (Homo sapiens), sequence (Q9HC16 whole entry, looked up): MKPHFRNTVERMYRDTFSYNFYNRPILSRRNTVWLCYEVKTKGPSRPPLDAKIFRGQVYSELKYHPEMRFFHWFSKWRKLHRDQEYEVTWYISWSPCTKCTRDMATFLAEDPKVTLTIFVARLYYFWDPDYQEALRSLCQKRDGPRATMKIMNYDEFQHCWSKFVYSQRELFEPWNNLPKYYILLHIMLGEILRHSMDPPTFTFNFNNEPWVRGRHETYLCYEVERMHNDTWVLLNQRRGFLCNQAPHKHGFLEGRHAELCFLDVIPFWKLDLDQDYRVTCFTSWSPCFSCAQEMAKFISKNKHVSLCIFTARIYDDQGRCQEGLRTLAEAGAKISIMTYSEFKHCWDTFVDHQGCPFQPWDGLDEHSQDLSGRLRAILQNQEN
Estrogen receptor (Homo sapiens), sequence (P03372 whole entry, looked up): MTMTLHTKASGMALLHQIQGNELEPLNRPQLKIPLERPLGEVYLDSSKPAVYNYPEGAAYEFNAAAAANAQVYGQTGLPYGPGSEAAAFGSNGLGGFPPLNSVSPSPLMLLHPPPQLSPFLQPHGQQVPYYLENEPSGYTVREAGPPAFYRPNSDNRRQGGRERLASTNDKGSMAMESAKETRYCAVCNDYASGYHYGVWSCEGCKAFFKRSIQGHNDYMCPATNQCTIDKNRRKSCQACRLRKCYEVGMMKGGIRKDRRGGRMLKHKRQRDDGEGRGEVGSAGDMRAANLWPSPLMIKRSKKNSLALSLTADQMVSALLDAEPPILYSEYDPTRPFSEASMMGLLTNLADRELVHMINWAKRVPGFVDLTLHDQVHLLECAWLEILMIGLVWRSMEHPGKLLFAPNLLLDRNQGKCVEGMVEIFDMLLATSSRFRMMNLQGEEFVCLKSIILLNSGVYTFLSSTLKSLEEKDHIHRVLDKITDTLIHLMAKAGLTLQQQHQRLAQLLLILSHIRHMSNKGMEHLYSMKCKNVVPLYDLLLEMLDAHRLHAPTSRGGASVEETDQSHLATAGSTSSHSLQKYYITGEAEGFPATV
Androgen receptor (Homo sapiens), sequence (P10275 whole entry, looked up): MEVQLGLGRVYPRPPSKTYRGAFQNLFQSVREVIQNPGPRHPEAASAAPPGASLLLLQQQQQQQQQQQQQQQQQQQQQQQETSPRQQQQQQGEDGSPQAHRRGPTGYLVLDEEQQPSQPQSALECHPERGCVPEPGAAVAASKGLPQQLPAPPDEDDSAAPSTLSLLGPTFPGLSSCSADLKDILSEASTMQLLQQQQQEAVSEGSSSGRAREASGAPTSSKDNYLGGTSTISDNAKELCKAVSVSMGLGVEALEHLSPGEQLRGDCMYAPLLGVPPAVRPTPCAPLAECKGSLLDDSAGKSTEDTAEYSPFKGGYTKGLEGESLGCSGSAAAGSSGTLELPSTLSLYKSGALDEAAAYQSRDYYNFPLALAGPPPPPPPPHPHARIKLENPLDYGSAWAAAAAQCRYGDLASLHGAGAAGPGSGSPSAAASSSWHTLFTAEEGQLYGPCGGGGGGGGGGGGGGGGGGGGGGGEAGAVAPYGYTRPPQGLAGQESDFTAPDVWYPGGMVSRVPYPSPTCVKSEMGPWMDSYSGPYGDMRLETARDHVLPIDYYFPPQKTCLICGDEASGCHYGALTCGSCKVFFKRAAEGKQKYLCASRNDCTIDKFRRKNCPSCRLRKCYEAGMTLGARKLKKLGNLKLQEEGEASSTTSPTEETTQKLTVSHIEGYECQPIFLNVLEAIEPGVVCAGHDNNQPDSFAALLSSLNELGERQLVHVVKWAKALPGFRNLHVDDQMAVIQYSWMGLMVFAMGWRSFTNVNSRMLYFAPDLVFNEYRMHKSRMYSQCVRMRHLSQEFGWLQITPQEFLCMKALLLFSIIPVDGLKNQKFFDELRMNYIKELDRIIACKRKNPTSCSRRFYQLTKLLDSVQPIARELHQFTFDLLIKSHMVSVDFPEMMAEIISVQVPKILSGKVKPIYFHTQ
Ubiquitin carboxyl-terminal hydrolase 1 (Homo sapiens), sequence (O94782 whole entry, looked up): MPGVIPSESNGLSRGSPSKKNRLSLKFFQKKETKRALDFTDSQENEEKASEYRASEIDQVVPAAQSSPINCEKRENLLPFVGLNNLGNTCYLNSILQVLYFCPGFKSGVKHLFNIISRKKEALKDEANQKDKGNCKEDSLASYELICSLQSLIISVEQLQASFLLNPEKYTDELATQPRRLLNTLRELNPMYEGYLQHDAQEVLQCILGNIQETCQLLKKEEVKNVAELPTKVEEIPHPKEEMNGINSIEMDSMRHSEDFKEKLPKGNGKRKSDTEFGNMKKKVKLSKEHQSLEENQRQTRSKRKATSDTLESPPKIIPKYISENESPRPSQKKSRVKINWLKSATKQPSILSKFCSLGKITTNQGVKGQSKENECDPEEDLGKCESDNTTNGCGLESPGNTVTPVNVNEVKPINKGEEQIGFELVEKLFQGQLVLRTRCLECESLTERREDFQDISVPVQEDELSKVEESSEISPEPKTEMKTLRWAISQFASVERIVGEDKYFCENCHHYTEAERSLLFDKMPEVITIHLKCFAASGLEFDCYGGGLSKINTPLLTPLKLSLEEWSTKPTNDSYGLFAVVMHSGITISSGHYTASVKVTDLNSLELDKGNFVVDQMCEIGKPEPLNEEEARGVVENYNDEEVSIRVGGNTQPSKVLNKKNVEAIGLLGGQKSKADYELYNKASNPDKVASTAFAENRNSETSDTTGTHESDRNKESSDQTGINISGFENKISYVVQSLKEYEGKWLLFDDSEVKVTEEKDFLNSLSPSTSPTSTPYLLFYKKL

As to `CC(C)(Oc1ccc(Cl)cc1)C(=O)O`, the Potency entry in assay [1] is “inactive”. In assay [2], the result was inactive.
For `CN(C)/N=N/c1nc[nH]c1C(N)=O`, the Potency entry in assay [1] is “inactive”. For the same molecule, the molecule was classed as inactive in assay [3].
As to `C[C@H]1C[C@H]2[C@@H]3CCC4=CC(=O)C=C[C@]4(C)[C@@]3(Cl)[C@@H](O)C[C@]2(C)[C@@]1(O)C(=O)CO`, the Potency entry in assay [1] was “inactive”. The outcome in assay [3] was inactive.
For `COc1c(C)c2c(c(O)c1C/C=C(\C)CCC(=O)O)C(=O)OC2`, the Potency entry in assay [1] was “inactive”. Also, the call in assay [2] was inactive.
For `CC(C)NC[C@@H](O)COc1cccc2ccccc12`, the Potency result in assay [1] is “inactive”. For the same molecule, the molecule was classed as inactive in assay [2].
`C=C(CC)C(=O)c1ccc(OCC(=O)O)c(Cl)c1Cl`: the Potency result in assay [1] and in assay [4] was “inactive” throughout. Also, the molecule was classed as inactive in assay [3].
As to `CCN1CCC[C@H]1CNC(=O)c1c(OC)ccc(Br)c1OC`, the Potency result in assay [1] was “inactive”. Besides, in assay [2], the molecule was classed as inactive.
Consider `C=CCc1ccc(O)c(OC)c1`, for which the Potency result in assay [1] and in assay [4] was “inactive” in each case. The call in assay [3] was inactive.
Consider `COc1cccc2c1C(=O)c1c(O)c3c(c(O)c1C2=O)C[C@@](O)(C(=O)CO)C[C@@H]3O[C@H]1C[C@H](N)[C@H](O)[C@H](C)O1`, for which the Potency in assay [4] was 5.01 µM [inconclusive] (active) and 7.94 µM [inhibitor] (active). The call in assay [3] was inactive.
With `Cc1cc(=O)n(-c2ccccc2)n1C`, the Potency entry in assay [4] is “inactive”. Besides, the molecule was called inactive in assay [3] and in assay [6]. The activation in assay [5] was -8.07%.
Turning to `CC[N+](CC)(CCNC(=O)C(=O)NCC[N+](CC)(CC)Cc1ccccc1Cl)Cc1ccccc1Cl`, the Potency result in assay [1] was “inactive”. The molecule was classed as inactive in assay [2].
Regarding `Cc1c2oc3c(C)ccc(C(=O)N[C@@H]4C(=O)N[C@H](C(C)C)C(=O)N5CCC[C@H]5C(=O)N(C)CC(=O)N(C)[C@@H](C(C)C)C(=O)O[C@@H]4C)c3nc-2c(C(=O)N[C@@H]2C(=O)N[C@H](C(C)C)C(=O)N3CCC[C@H]3C(=O)N(C)CC(=O)N(C)[C@@H](C(C)C)C(=O)O[C@@H]2C)c(N)c1=O` (I: T[dV]P[Sar][NMeV] / II: T[dV]P[Sar][NMeV]; ester I:1-I:C, II:1-II:C; linker I:N-II:N via Actinocin(9to1)), the Potency in assay [4] is 35.5 nM [inconclusive] (active) and 35.5 nM [inhibitor] (active). Also, the molecule was called inactive in assay [3].
Turning to `Oc1c(Cl)cc(Cl)cc1Sc1cc(Cl)cc(Cl)c1O`, the Potency in assay [1] was 35.5 µM (active) and 20 µM (active); in assay [4], 39.8 µM [inconclusive] (active). Besides, the molecule was classed as inactive in assay [3].
As to `CCCCCCc1ccc(O)cc1O`, in assay [1], the Potency was 44.7 µM (active). Also, the activation in assay [5] was -17.1%. The molecule was called inactive in assay [6].
`CNCC[C@@H](Oc1ccccc1C)c1ccccc1`: the Potency result in assay [1] was “inactive”. Moreover, the outcome in assay [2] was inactive.
For the molecule `CC(C)(C)CC(C)(C)c1ccc(OCCOCC[N+](C)(C)Cc2ccccc2)cc1`, in assay [4], the Potency is 44.7 µM [inconclusive] (active). Moreover, the outcome in assay [3] was inactive.
As for `O=C1OC(c2ccc(O)cc2)(c2ccc(O)cc2)c2ccccc21`, in assay [5], the activation is -5.75%.
As to `Nc1nc2ncc(CNc3ccc(C(=O)N[C@@H](CCC(=O)O)C(=O)O)cc3)nc2c(=O)[nH]1`, the Potency result in assay [1] is “inactive”. Also, the molecule was called inactive in assay [2].
Consider `COc1cccc2c1C(=O)c1c(O)c3c(c(O)c1C2=O)C[C@@](O)(C(C)=O)C[C@@H]3O[C@H]1C[C@H](N)[C@H](O)[C@H](C)O1`, for which the Potency in assay [1] is 44.7 µM (active) and 39.8 µM (active). Further, the result in assay [2] was inactive.
On to `CCOC(=O)COc1ccc2c(C)c(CCN(CC)CC)c(=O)oc2c1Cl`, for which the Potency entry in assay [1] was “inactive”.
Turning to `CN=C(NC#N)NCCSCc1csc(N=C(N)N)n1`, the Potency result in assay [1] was “inactive”. In addition, in assay [2], the call was inactive.
`COC1=CC(=O)C[C@@H](C)[C@]12Oc1c(Cl)c(OC)cc(OC)c1C2=O`: the Potency entry in assay [1] was “inactive”. For the same molecule, the outcome in assay [3] was inactive.
As for `O=C(Nc1ccc(Cl)c(Cl)c1)C1CC1`, the Potency entry in assay [1] is “inactive”.
As for `CN=C(NC#N)Nc1ccc(C2=NNC(=O)CC2C)cc1` (centres undefined), in assay [1], the Potency result is “inactive”. For the same molecule, the molecule was called inactive in assay [2].
On to `Nc1ccc(C(=O)O)cc1`, for which the Potency entry in assay [1] and in assay [4] was “inactive” each time. Further, the outcome in assay [3] was inactive.
Consider `CC(C)(CO)[C@@H](O)C(=O)NCCCO`, for which the Potency entry in assay [1] is “inactive”. For the same molecule, the molecule was classed as inactive in assay [2].
On to `O=C(O)CCCCC(=O)O`, for which the Potency result in assay [1] and in assay [4] was “inactive” throughout. Besides, the molecule was called inactive in assay [3].
On to `C[C@@H]1CN(CCCn2c3ccccc3c3ccccc32)C[C@H](C)N1`, for which the Potency result in assay [1] was “inactive”. In assay [2], the call was inactive.
`COc1cc(-c2ccc(=O)[nH]n2)ccc1OC(F)F`: the Potency result in assay [1] is “inactive”. Besides, in assay [2], the result was inactive.
For the molecule `CC(C)N=C(N)/N=C(\N)Nc1ccc(Cl)cc1`, the Potency result in assay [1] is “inactive”.

Values taken from PubChem BioAssay (NCATS).
